# Only some compounds are listed: those with a hit (about 0.93% of all), similar ones and a draw of the others.
# TRHR agonist – activates the human TRH receptor; P34981; activation, % at 2 µM; TRHR cells, calcium flux fluo-8, FDSS agonist mode; AID 493084; 360,000 tested, 0.18% active; in the data active = activation above about 30%; note: 0% is about no effect
# Target sequence (P34981 whole entry, looked up): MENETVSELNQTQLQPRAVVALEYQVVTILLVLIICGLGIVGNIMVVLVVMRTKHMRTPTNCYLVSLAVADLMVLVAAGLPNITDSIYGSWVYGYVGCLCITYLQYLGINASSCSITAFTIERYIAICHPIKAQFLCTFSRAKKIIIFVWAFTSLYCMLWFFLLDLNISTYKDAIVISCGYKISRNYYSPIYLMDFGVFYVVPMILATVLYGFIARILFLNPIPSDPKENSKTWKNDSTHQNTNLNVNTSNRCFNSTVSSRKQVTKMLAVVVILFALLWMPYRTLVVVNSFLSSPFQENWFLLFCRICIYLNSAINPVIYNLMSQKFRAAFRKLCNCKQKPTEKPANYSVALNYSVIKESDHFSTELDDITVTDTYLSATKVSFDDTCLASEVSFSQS
#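 In this calcium-flux screen, cells bearing human TRHR are dye-loaded with fluo-8, baselined for 10 cycles, then exposed to library compounds; positive kinetic calcium responses during the agonist phase mark hits, with TRH as control.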
# TRPML1 inh – blocks the human TRPML1 channel. 390,000 tested, 0.02% active. TRPML1-inducible cells, Ca2+ dye fluorescence, FDSS; hits give low values; inhibition of EC80 agonist-evoked calcium signal. AID 624415. activity change, negative = inhibition, % (no concentration beside the values); in the data active = activity change below about -50%; inconclusive = between about -30% and that limit;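 note: stimulus is agonist 54-4 at its EC80 concentration; % is set by controls: 0 for no effect and ±100 for the full control effect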
#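 Tet-induced TRPML1-DL cells loaded with Ca8 no-wash calcium dye were read kinetically on FDSS. Compound addition was followed by EC80 agonist 54-4 (4 uM final); inhibition was read over 110 s.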
# TRPML1 ag – activates the human TRPML1 channel. TRPML1-expressing cells, Ca2+ dye fluorescence, FDSS. 410,000 tested, 0.12% active. Q9GZU1. activation, % (concentration not given with the values); in the data active = activation above about 50%; inconclusive = mostly about 30% to 49%; note: 0% is about no effect
#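 Calcium fluorescence on an FDSS kinetic reader gave the read-out. Tet-induced TRPML1-DL cells were plated overnight, dye-loaded (Ca8 with quencher, 45-90 min, room temperature, dark), then read 110 s after compound addition, and again 110 s after 4uM final 54-4 (EC80).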
# HEK293 tox – cytotoxic in the GLP-1 receptor inverse agonist counter-screen. HEK293 cAMP-luciferase reporter cells, luminescence, 24 h. Potency, µM (series often up to 38.3 µM), for the others: top-dose activity change, negative = inhibition, actives largely listed as inhibitors. 410,000 tested, 0.13% active;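 note: loss of luciferase light is scored as toxicity; potency is the fitted concentration of half-maximal effect; % is set by controls: 0 for no effect and ±100 for the full control effect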
#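 Cells in DMEM/10% Nu serum/1% pen-strep, 1536-well format. Pre-incubated 12 h, dosed with 23 nL compound, incubated a further 24 h. Luciferase detection, 12 min at room temp, luminescence.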
# TRHR PAM – allosteric enhancers of human TRH receptor; P34981; TRHR cells, fluo-8 calcium fluorescence, EC20 TRH enhancement; enhancement, % at 2 µM; 360,000 tested, 0.66% active; AID 493056; in the data active = enhancement above about 30%; note: 0% is about no effect
#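 TRHR-expressing cells loaded with fluo-8 calcium dye were read kinetically (ex 480/em 530) during compound addition, then stimulated with an EC20 of TRH (10 nM final). Enhancement of the Gq-mediated intracellular calcium response was scored.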
# PTHR1 ag – agonists of human PTHR1 parathyroid hormone receptor | Q03431 | HEK293 GP2 PTHR1 cells, GloSensor cAMP luminescence, 1 h | Potency, µM (series often up to 115 µM), inactives show top-dose activation, actives largely listed as activators | 410,000 tested, 0.075% active | AID 743266; note: potency is the fitted concentration of half-maximal effect; nearly all actives have a fitted effect of over 55% in size
#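 HEK-293-derived GP2 cells expressing PTHR1 and a GloSensor cAMP reporter, 3,000/well, plated overnight, given luciferin plus IBMX (each 0.5 mM as added) for 1 h at 37 °C, then compound for 1 h at 37 °C. Luminescence was read after 15 min at room temperature.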
# Numbers without * were called inactive; i = inactive; ? = inconclusive; . = not tested or not shown; [ ] = dose if it differs, or a comment. Unless noted, calls come from the whole dose curve; as a rule, active = well fitted curve in the direction sought with a large enough effect; inconclusive = small, poorly fitted or top-dose-only effect, or another doubt; inactive = no such curve, though single readings can be large; an effect the other way counts as inactive or inconclusive.
SMILES,TRHR agonist,TRPML1 inh,TRPML1 ag,HEK293 tox,TRHR PAM,PTHR1 ag
COc1ccc(C(=O)NNC(=O)c2ccc3ccccc3c2)cc1,.,-8,0,15%,.,i
Cc1ccc(SCC(Cc2ccccc2)N2CCN(C)CCC2=O)cc1 (centres undefined),.,2,1,.,.,.
COc1ccc(C(=O)CSc2nc3ccccc3n2CC(=O)NC(C)(C)C)cc1,-1,-1,0,4%,0,-1%[57.5 µM]
COc1ccc(C(=O)Nc2nc3n(n2)C(c2ccc(Cl)cc2)C=C(c2ccccc2)N3)cc1OC (centres undefined),30*,-1,14,i,7,i
N#Cc1cccc(NC(=O)CSc2ccc3c4c(cccc24)C(=O)c2ccccc2-3)c1,-1,-15,80*,122%,6,-19%[57.5 µM]
COc1cc(NC(=O)c2cccc(Br)c2)nc(OC)n1,-3,-21,0,6%,34*,i
CC(=O)CC(=O)Nc1cccc2c1CCCC2,0,5,2,9%,4,11%[57.5 µM]
CC(=O)c1ccc(-c2ccc(C3C4C=CCCC4(C)C(=O)N3Cc3ccccc3)c(F)c2)cc1 (centres undefined),.,63,1,.,.,.
Cc1cc2c(s1)c1cnn(Cc3ccc(F)cc3Cl)c(=O)c1n2C,0,.,.,.,4,.
O=C(Nc1nc2ccccc2n1CCN1CCOCC1)c1ccc(Cn2cc([N+](=O)[O-])cn2)o1,6,7,0,-27%,13,-64%
O=C1NC(=S)SC1=Cc1cccs1,.,-7,-1,?,.,-14%
CCCCCC(=O)C(=O)c1ccc(O)cc1O,-1,25,5,-29%,34*,i
Cc1[nH]c2ccccc2c1C(=O)C(C)Sc1nc2ccccc2c(=O)n1Cc1cccnc1 (centres undefined),.,.,-1,.,.,.
Cc1ccc(C(=O)NNC(=S)NC(=O)c2ccccc2)cc1,.,-12,0,0%,.,-16%
O=C(/C=C/c1ccccc1)CC(O)(c1ccccc1)C(F)(F)C(F)F (centres undefined),0,-6,59*,6%,6,-28%
O=C(O)COc1ccc(NC(=O)c2ccc(NC(=O)c3ccco3)cc2)cc1,1,-4,0,12%,1,-14%
COc1ccc2cc(CNCCOCCOCCNCc3ccc4cc(OC)ccc4c3)ccc2c1,.,8,0,4µM*,.,i
CC(C)Nc1ccc(Nc2ccnc3cc4ccccc4cc23)cc1,1,19,0,4.5µM*,-1,i
COC(=O)c1ccc2c(c1)C(C)(C)C(/C=C/c1ccccc1O)=[N+]2C,0,8,16,10µM*,1,-18%[57.5 µM]
COc1ccc(CCc2nc(-c3ccc(-n4cccc4)cc3)no2)cc1,1,-5,1,2%,9,i
CC(=O)c1cc(NC(=O)c2ccc(Cl)cc2)c(=O)oc1/C=C/N(C)C,39*,-8,?,3%,-3,-94%
COCCN1CN=C(Nc2nc3ccccc3o2)NC1,1,8,0,2%,4,2%[57.5 µM]
CCOc1ccc(N2CC(C(=O)Nc3ccc(S(=O)(=O)Nc4ncccn4)cc3)CC2=O)cc1 (centres undefined),0,-7,-1,16%,32*,i
Oc1ccc(N=Nc2ccc3c(c2)OCCO3)c2ncccc12,-1,3,4,10µM*,-6,-38%
Cc1ccc(S(=O)(=O)c2cc3cc(C(=O)Nc4ccc(C)cc4C)ccc3oc2=O)cc1,0,-1,1,25%,31*,i
SMILES,TRHR agonist,TRPML1 inh,TRPML1 ag,HEK293 tox,TRHR PAM,PTHR1 ag
Cc1c(S(=O)(=O)Nc2ccc(Br)cc2)c(=O)n(C)c(=O)n1C,0,48,0,-7%,35*,i
COc1ccccc1N1C(=O)c2cccc3c(C(=O)O)ccc(c23)C1=O,0,11,1,31%,3,11%
Cc1cc(C)nc(-n2nc(C)cc2NC(=O)CNCc2ccccc2)n1,0,-6,1,-1%,6,i
Cc1ccc(Cl)cc1N1CCN(C(=O)c2cnn(C(C)(C)C)c2C2CCN(C(=O)OC(C)(C)C)CC2)CC1,8,-5,3,2%,-3,i
CC(C)S(=O)(=O)N1CCN(c2nc(-c3cccs3)nc3ccccc23)CC1,.,.,0,.,.,.
Nc1nc(-c2cccc(Br)c2)cs1,1,7,1,1%,6,5.6µM*
CN(C(=O)COC(=O)c1c2c(nc3ccccc13)/C(=C/c1cccc([N+](=O)[O-])c1)CCC2)C1CCS(=O)(=O)C1 (centres undefined),1,-20,1,-27%,3,i
COc1ccc(Cl)cc1S(=O)(=O)N1CCN(S(=O)(=O)c2ccc3c(c2)OCCO3)CC1,0,.,.,.,5,.
O=C(O)c1ccc(NC(=S)NC(=O)c2cncc(Br)c2)cc1,1,4,-1,-12%,34*,i
COc1ccc(CCN2C(=O)c3[nH]nc(-c4ccccc4O)c3C2c2ccc(OC)c(OC)c2)cc1 (centres undefined),0,3,3,-20%,31*,-22%
CCCCCCCCCC[n+]1cc(Br)cc(Br)c1,.,.,0,.,.,.
CN1CCc2c(sc(NC(=O)CSc3ccccc3)c2-c2nc3ccccc3s2)C1,115*,-12,59*,79%,-19,20%
C(=C\c1nc2ccccc2nc1/C=C/c1ccc2c(c1)OCO2)/c1ccc2c(c1)OCO2,.,.,1,.,.,.
CCN(CC)CC(=O)c1c(C)n(C)c2ccc(OC)cc12,.,.,0,.,.,.
S=C1NCN(Cc2ccco2)CN1,0,-5,0,1%,41*,i
CC(=O)c1c(C)[nH]c(C(=O)Nc2ccc(F)cc2F)c1C,-1,17,0,-26%,36*,i
COC(=O)/C=C(\C)NC(=O)c1ccc(F)cc1,0,-16,1,14%,34*,i
Cc1nc([N+](=O)[O-])cn1CC(O)c1ccc2c(c1)OCCCO2 (centres undefined),.,.,0,.,.,.
Nc1ccc(-c2c3ccc(=O)cc-3oc3cc(O)ccc23)c(C(=O)O)c1,-1,-2,84*,17%,19,-20%
Cc1ccc(O)c(NC(=S)NC(=O)Cc2ccc(Cl)cc2)c1,19,1,75*,-8%,-24,i
O=C(COC(=O)c1ccc2ncsc2c1)NC(=O)C1CCCCC1,.,.,0,.,.,.
CCCN1C=CC(=C/C=C(\C#N)C(=O)OCC)C=C1,58*,.,.,.,6,.
COc1ccc(C2CC(c3ccco3)n3ncnc3N2)cc1 (centres undefined),0,-5,1,13%,37*,1%
Cn1c(=O)n(-c2ccc(C(C)(C)C#N)cc2)c2c3cc(-c4cnc5ccccc5c4)ccc3ncc21,.,.,-1,.,.,.

# From PubChem
